Experimental data taken from PubChem BioAssay AID1159580 (chemical genetic matrix, 2015).
Hit rate of the full screen: of about 5,500 compounds, about 2,000 (36%) were called active. Inconclusive results (about 18%) are left out. No stated cut-off is given here; in the data, active means normalized growth mostly below about 0.91 (no sharp cut-off); inconclusive means no clear call, values can overlap the other calls; inactive means mostly above about 0.92. This is one part of the list.

Assay: chemical genetic growth profiling, strain panel (AID 1159580);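 further: tested at 20 µM; growth read once vehicle control cultures reached saturation at 30 °C; 1 = growth at the plate median or of vehicle wells; lower values mean less growth of the strain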
Details: growth OD

Measured: normalized growth

CC(=O)Oc1cccc2c1C(=O)c1c(OC(C)=O)cc(C(=O)O)cc1C2=O
inactive: S. cerevisiae deletion strains, locus YJR075W, strain HOC1, hits give low values 0.994 | S. cerevisiae deletion strains, locus YKL009W, strain mrt4, hits give low values 0.986 | S. cerevisiae deletion strains, locus YKL068W, hits give low values 0.993 | S. cerevisiae deletion strains, locus YKL085W, strain MDH1 (second series), hits give low values 1 | S. cerevisiae deletion strains, locus YKL085W, strain MDH1, hits give low values 1 | S. cerevisiae deletion strains, locus YKL190W, strain CNB1, hits give low values 0.986 | S. cerevisiae deletion strains, locus YKR091W, strain srl3, hits give low values 0.944 | S. cerevisiae deletion strains, locus YLL041C, strain sdh2, hits give low values 0.954 | S. cerevisiae deletion strains, locus YLR039C, strain RIC1, hits give low values 1.02 | S. cerevisiae deletion strains, locus YLR058C, strain SHM2, hits give low values 1 | S. cerevisiae deletion strains, locus YLR113W, strain HOG1, hits give low values 1 | S. cerevisiae deletion strains, locus YLR262C, strain YPT6 (second series), hits give low values 0.891 | S. cerevisiae deletion strains, locus YLR262C, strain YPT6, hits give low values 1.05 | S. cerevisiae deletion strains, locus YLR320W, strain mms22, hits give low values 0.908 | S. cerevisiae deletion strains, locus YLR330W, strain CHS5, hits give low values 1.01 | S. cerevisiae deletion strains, locus YLR342W, strain FKS1 (second series), hits give low values 1.05 | S. cerevisiae deletion strains, locus YLR357W, strain rsc2, hits give low values 0.859 | S. cerevisiae deletion strains, locus YLR370C, strain arc18, hits give low values 0.917 | S. cerevisiae deletion strains, locus YLR384C, strain iki3, hits give low values 0.954 | S. cerevisiae deletion strains, locus YML016C, strain PPZ1, hits give low values 1.01 | S. cerevisiae deletion strains, locus YML120C, strain ndi1, hits give low values 0.943 | S. cerevisiae deletion strains, locus YMR125W, strain sto1, hits give low values 0.94 | S. cerevisiae deletion strains, locus YMR129W, hits give low values 0.947 | S. cerevisiae deletion strains, locus YMR205C, strain PFK2, hits give low values 0.948 | S. cerevisiae deletion strains, locus YMR231W, strain pep5, hits give low values 0.942 | S. cerevisiae deletion strains, locus YMR263W, strain SAP30, hits give low values 1 | S. cerevisiae deletion strains, locus YMR307W, strain GAS1, hits give low values 1.18 | S. cerevisiae deletion strains, locus YNL067W, strain RPL9B, hits give low values 1.01 | S. cerevisiae deletion strains, locus YNL128W, strain TEP1, hits give low values 0.993 | S. cerevisiae deletion strains, locus YNL153C, strain GIM3, hits give low values 1.01 | S. cerevisiae deletion strains, locus YNL183C, strain NPR1, hits give low values 0.896 | S. cerevisiae deletion strains, locus YNL209W, strain ssb2, hits give low values 0.93 | S. cerevisiae deletion strains, locus YNL233W, strain BNI4, hits give low values 1.02 | S. cerevisiae deletion strains, locus YNL248C, strain rpa49, hits give low values 0.948 | S. cerevisiae deletion strains, locus YNL250W, strain rad50, hits give low values 0.992 | S. cerevisiae deletion strains, locus YNL271C, strain bni1, hits give low values 0.997 | S. cerevisiae deletion strains, locus YNL298W, strain CLA4, hits give low values 0.995 | S. cerevisiae deletion strains, locus YNL322C, strain KRE1, hits give low values 1 | S. cerevisiae deletion strains, locus YNR049C, strain mso1, hits give low values 0.956 | S. cerevisiae deletion strains, locus YOL006C, strain TOP1, hits give low values 1.02 | S. cerevisiae deletion strains, locus YOR001W, strain rrp6, hits give low values 0.952 | S. cerevisiae deletion strains, locus YOR061W, strain CKA2, hits give low values 0.996 | S. cerevisiae deletion strains, locus YOR069W, strain VPS5, hits give low values 1 | S. cerevisiae deletion strains, locus YOR070C, strain gyp1, hits give low values 0.932 | S. cerevisiae deletion strains, locus YOR080W, strain dia2, hits give low values 0.938 | S. cerevisiae deletion strains, locus YOR083W, strain WHI5, hits give low values 0.918 | S. cerevisiae deletion strains, locus YOR106W, strain vam3, hits give low values 0.905 | S. cerevisiae deletion strains, locus YOR184W, strain ser1, hits give low values 1.02 | S. cerevisiae deletion strains, locus YOR231W, strain MKK1, hits give low values 0.95 | S. cerevisiae deletion strains, locus YOR270C, strain vph1, hits give low values 0.925 | S. cerevisiae deletion strains, locus YOR290C, strain snf2, hits give low values 0.927 | S. cerevisiae deletion strains, locus YPL055C, strain LGE1, hits give low values 1.01 | S. cerevisiae deletion strains, locus YPL078C, strain atp4, hits give low values 0.899 | S. cerevisiae deletion strains, locus YPL106C, strain sse1, hits give low values 0.989 | S. cerevisiae deletion strains, locus YPL241C, strain CIN2, hits give low values 1.05 | S. cerevisiae deletion strains, locus YPL256C, strain CLN2, hits give low values 0.955 | S. cerevisiae deletion strains, locus YPR141C, strain kar3, hits give low values 0.997 | S. cerevisiae strains, strain wild type, hits give low values 0.998
active: S. cerevisiae deletion strains, locus YKL160W, strain elf1, hits give low values 0.901 | S. cerevisiae deletion strains, locus YKR001C, strain vps1, hits give low values 0.174 | S. cerevisiae deletion strains, locus YKR026C, strain gcn3, hits give low values 0.908 | S. cerevisiae deletion strains, locus YLL001W, strain dnm1, hits give low values 0.901 | S. cerevisiae deletion strains, locus YLL026W, hits give low values 0.917 | S. cerevisiae deletion strains, locus YLR027C, strain aat2, hits give low values 0.92 | S. cerevisiae deletion strains, locus YLR102C, strain apc9, hits give low values 0.589 | S. cerevisiae deletion strains, locus YLR221C, strain rsa3, hits give low values 0.898 | S. cerevisiae deletion strains, locus YLR258W, strain gsy2, hits give low values 0.909 | S. cerevisiae deletion strains, locus YLR268W, strain sec22, hits give low values 0.39 | S. cerevisiae deletion strains, locus YLR342W, strain FKS1, hits give low values 0.891 | S. cerevisiae deletion strains, locus YLR371W, strain rom2, hits give low values 0.433 | S. cerevisiae deletion strains, locus YLR418C, strain cdc73, hits give low values 0.28 | S. cerevisiae deletion strains, locus YML032C, strain rad52, hits give low values 0.392 | S. cerevisiae deletion strains, locus YML124C, strain tub3, hits give low values 0.537 | S. cerevisiae deletion strains, locus YMR058W, strain fet3, hits give low values 0.806 | S. cerevisiae deletion strains, locus YMR078C, strain ctf18, hits give low values 0.826 | S. cerevisiae deletion strains, locus YMR223W, strain ubp8, hits give low values 0.301 | S. cerevisiae deletion strains, locus YNL071W, strain lat1, hits give low values 0.901 | S. cerevisiae deletion strains, locus YNL307C, strain MCK1, hits give low values 0.221 | S. cerevisiae deletion strains, locus YNL322C, strain KRE1 (second series), hits give low values 0.887 | S. cerevisiae deletion strains, locus YNR052C, strain pop2, hits give low values 0.135 | S. cerevisiae deletion strains, locus YOL012C, strain htz1 2.42 [resistant] | S. cerevisiae deletion strains, locus YOL147C, strain pex11, hits give low values 0.433 | S. cerevisiae deletion strains, locus YOR136W, strain idh2, hits give low values 0.498 | S. cerevisiae deletion strains, locus YOR144C, strain elg1, hits give low values 0.609 | S. cerevisiae deletion strains, locus YOR265W, strain rbl2, hits give low values 0.918 | S. cerevisiae deletion strains, locus YOR316C, strain cot1, hits give low values 0.433 | S. cerevisiae deletion strains, locus YPL051W, strain arl3, hits give low values 0.867 | S. cerevisiae deletion strains, locus YPL240C, strain hsp82, hits give low values 0.909 | S. cerevisiae deletion strains, locus YPR119W, strain clb2, hits give low values 0.63 | S. cerevisiae deletion strains, locus YPR163C, strain tif3, hits give low values 0.359 | S. cerevisiae deletion strains, locus YPR167C, strain met16, hits give low values 0.309 | S. cerevisiae deletion strains, strain wtn01, hits give low values 0.22
